The campaign covered roughly 5,500 compounds. About 2,000 (36%) were called active. Inconclusive results (about 18%) are left out. Cut-off read from the data, not from the text of the source: active = normalized growth mostly below about 0.91 (no sharp cut-off); inconclusive = no clear call, values can overlap the other calls; inactive = mostly above about 0.92. This is one part of the list.
Assay: chemical genetic growth profiling, strain panel (AID 1159580);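 note: tested at 20 µM; growth read once vehicle control cultures reached saturation at 30 °C; 1 = growth at the plate median or of vehicle wells; lower values mean less growth of the strain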
Conditions: growth OD
[1] = S. cerevisiae deletion strains, locus YAL013W, strain DEP1, active compounds read low
[2] = S. cerevisiae deletion strains, locus YDR150W, strain NUM1, active compounds read low
[3] = S. cerevisiae deletion strains, locus YGR078C, strain PAC10, active compounds read low
[4] = S. cerevisiae deletion strains, locus YJR075W, strain HOC1, active compounds read low
[5] = S. cerevisiae deletion strains, locus YMR307W, strain GAS1, active compounds read low
[6] = S. cerevisiae deletion strains, locus YNL153C, strain GIM3, active compounds read low

Measured: normalized growth

CCCN1CCO[C@@H]2c3cc(O)ccc3OC[C@H]21
inactive: [1] 0.981 | S. cerevisiae deletion strains, locus YAL040C, strain CLN3, active compounds read low 1.09 | S. cerevisiae deletion strains, locus YCL061C, strain MRC1 (second series), active compounds read low 1 | [2] 0.999 | S. cerevisiae deletion strains, locus YDR363W, strain ESC2, active compounds read low 1.03 | S. cerevisiae deletion strains, locus YER002W, strain NOP16, active compounds read low 0.989 | [3] 1.01 | [4] 0.993 | [5] 0.981 | [6] 0.97 | S. cerevisiae deletion strains, locus YNL175C, strain NOP13, active compounds read low 1.02 | S. cerevisiae deletion strains, locus YNL197C, strain WHI3, active compounds read low 1 | S. cerevisiae deletion strains, locus YNL224C, strain SQS1, active compounds read low 0.993 | S. cerevisiae deletion strains, locus YOR083W, strain WHI5 (second series), active compounds read low 1.02

COc1cc2c3cc1Oc1cc(ccc1O)OC1c4c(cc(OC)c(O)c4Oc4ccc(cc4)CC3N(C)CC2)CCN1C (stereo not given)
inactive: [1] 0.992 | S. cerevisiae deletion strains, locus YBR021W, strain FUR4, active compounds read low 0.971 | S. cerevisiae deletion strains, locus YBR229C, strain ROT2, active compounds read low 0.993 | S. cerevisiae deletion strains, locus YCL029C, strain bik1, active compounds read low 0.967 | S. cerevisiae deletion strains, locus YDL035C, strain GPR1, active compounds read low 0.978 | S. cerevisiae deletion strains, locus YDL074C, strain BRE1, active compounds read low 1.02 | S. cerevisiae deletion strains, locus YDL101C, strain DUN1, active compounds read low 0.993 | S. cerevisiae deletion strains, locus YDL134C, strain PPH21, active compounds read low 0.996 | S. cerevisiae deletion strains, locus YDL185W, strain tfp1, active compounds read low 0.966 | S. cerevisiae deletion strains, locus YDL192W, strain arf1, active compounds read low 0.981 | S. cerevisiae deletion strains, locus YDR101C, strain arx1, active compounds read low 0.983 | [2] 0.995 | S. cerevisiae deletion strains, locus YDR162C, strain NBP2, active compounds read low 1.01 | S. cerevisiae deletion strains, locus YDR318W, strain mcm21, active compounds read low 0.965 | S. cerevisiae deletion strains, locus YDR388W, active compounds read low 0.989 | S. cerevisiae deletion strains, locus YDR502C, strain sam2, active compounds read low 0.984 | S. cerevisiae deletion strains, locus YEL061C, strain CIN8, active compounds read low 0.985 | S. cerevisiae deletion strains, locus YER110C, active compounds read low 0.966 | S. cerevisiae deletion strains, locus YER155C, strain BEM2, active compounds read low 0.999 | S. cerevisiae deletion strains, locus YER167W, strain BCK2, active compounds read low 0.958 | S. cerevisiae deletion strains, locus YGL078C, strain dbp3, active compounds read low 0.979 | S. cerevisiae deletion strains, locus YGL086W, strain mad1, active compounds read low 0.963 | S. cerevisiae deletion strains, locus YGL248W, strain PDE1, active compounds read low 0.999 | [3] 1.02 | S. cerevisiae deletion strains, locus YGR135W, strain pre9, active compounds read low 0.991 | S. cerevisiae deletion strains, locus YGR229C, strain SMI1, active compounds read low 1.01 | S. cerevisiae deletion strains, locus YGR252W, strain gcn5, active compounds read low 0.925 | S. cerevisiae deletion strains, locus YHR030C, strain SLT2, active compounds read low 0.972 | S. cerevisiae deletion strains, locus YHR079C, strain IRE1 (second series), active compounds read low 0.992 | S. cerevisiae deletion strains, locus YHR094C, strain hxt1, active compounds read low 0.957 | S. cerevisiae deletion strains, locus YHR129C, strain ARP1, active compounds read low 0.997 | S. cerevisiae deletion strains, locus YHR200W, strain rpn10, active compounds read low 0.964 | S. cerevisiae deletion strains, locus YIL066C, strain RNR3, active compounds read low 0.996 | S. cerevisiae deletion strains, locus YIL073C, strain SPO22, active compounds read low 0.899 | S. cerevisiae deletion strains, locus YIL125W, strain kgd1, active compounds read low 0.984 | S. cerevisiae deletion strains, locus YIR030C, strain dcg1, active compounds read low 0.978 | S. cerevisiae deletion strains, locus YJL095W, strain BCK1, active compounds read low 1.03 | S. cerevisiae deletion strains, locus YJL134W, strain LCB3, active compounds read low 0.99 | S. cerevisiae deletion strains, locus YJL168C, strain set2, active compounds read low 0.986 | S. cerevisiae deletion strains, locus YJL187C, strain SWE1 (second series), active compounds read low 0.999 | S. cerevisiae deletion strains, locus YJR043C, strain POL32, active compounds read low 0.952 | [4] 1.05 | S. cerevisiae deletion strains, locus YKL009W, strain mrt4, active compounds read low 0.977 | S. cerevisiae deletion strains, locus YKL068W, active compounds read low 0.975 | S. cerevisiae deletion strains, locus YKL085W, strain MDH1 (second series), active compounds read low 0.995 | S. cerevisiae deletion strains, locus YKL085W, strain MDH1, active compounds read low 0.995 | S. cerevisiae deletion strains, locus YKL190W, strain CNB1, active compounds read low 0.998 | S. cerevisiae deletion strains, locus YKR001C, strain vps1, active compounds read low 0.969 | S. cerevisiae deletion strains, locus YLR039C, strain RIC1, active compounds read low 0.942 | S. cerevisiae deletion strains, locus YLR058C, strain SHM2, active compounds read low 0.988 | S. cerevisiae deletion strains, locus YLR102C, strain apc9, active compounds read low 0.98 | S. cerevisiae deletion strains, locus YLR262C, strain YPT6, active compounds read low 0.982 | S. cerevisiae deletion strains, locus YLR268W, strain sec22, active compounds read low 1 | S. cerevisiae deletion strains, locus YLR330W, strain CHS5, active compounds read low 0.987 | S. cerevisiae deletion strains, locus YLR342W, strain FKS1 (second series), active compounds read low 0.957 | S. cerevisiae deletion strains, locus YLR371W, strain rom2, active compounds read low 0.968 | S. cerevisiae deletion strains, locus YLR418C, strain cdc73, active compounds read low 1.02 | S. cerevisiae deletion strains, locus YML016C, strain PPZ1, active compounds read low 0.99 | S. cerevisiae deletion strains, locus YML032C, strain rad52, active compounds read low 0.951 | S. cerevisiae deletion strains, locus YML124C, strain tub3, active compounds read low 0.976 | S. cerevisiae deletion strains, locus YMR078C, strain ctf18, active compounds read low 0.968 | S. cerevisiae deletion strains, locus YMR223W, strain ubp8, active compounds read low 0.951 | S. cerevisiae deletion strains, locus YMR263W, strain SAP30, active compounds read low 1.01 | [5] 0.955 | S. cerevisiae deletion strains, locus YNL067W, strain RPL9B, active compounds read low 1 | S. cerevisiae deletion strains, locus YNL128W, strain TEP1, active compounds read low 0.99 | [6] 1.02 | S. cerevisiae deletion strains, locus YNL233W, strain BNI4, active compounds read low 1.02 | S. cerevisiae deletion strains, locus YNL250W, strain rad50, active compounds read low 0.973 | S. cerevisiae deletion strains, locus YNL271C, strain bni1, active compounds read low 0.993 | S. cerevisiae deletion strains, locus YNL298W, strain CLA4, active compounds read low 0.967 | S. cerevisiae deletion strains, locus YNL307C, strain MCK1, active compounds read low 0.952 | S. cerevisiae deletion strains, locus YNL322C, strain KRE1, active compounds read low 0.979 | S. cerevisiae deletion strains, locus YNR052C, strain pop2, active compounds read low 0.961 | S. cerevisiae deletion strains, locus YOL006C, strain TOP1, active compounds read low 1.03 | S. cerevisiae deletion strains, locus YOL012C, strain htz1 1.06 | S. cerevisiae deletion strains, locus YOL147C, strain pex11, active compounds read low 0.973 | S. cerevisiae deletion strains, locus YOR061W, strain CKA2, active compounds read low 0.998 | S. cerevisiae deletion strains, locus YOR069W, strain VPS5, active compounds read low 0.991 | S. cerevisiae deletion strains, locus YOR136W, strain idh2, active compounds read low 0.96 | S. cerevisiae deletion strains, locus YOR144C, strain elg1, active compounds read low 0.982 | S. cerevisiae deletion strains, locus YOR184W, strain ser1, active compounds read low 0.93 | S. cerevisiae deletion strains, locus YOR316C, strain cot1, active compounds read low 0.977 | S. cerevisiae deletion strains, locus YPL055C, strain LGE1, active compounds read low 1 | S. cerevisiae deletion strains, locus YPL241C, strain CIN2, active compounds read low 0.997 | S. cerevisiae deletion strains, locus YPR119W, strain clb2, active compounds read low 0.989 | S. cerevisiae deletion strains, locus YPR141C, strain kar3, active compounds read low 0.99 | S. cerevisiae deletion strains, locus YPR163C, strain tif3, active compounds read low 0.96 | S. cerevisiae deletion strains, locus YPR167C, strain met16, active compounds read low 0.98 | S. cerevisiae deletion strains, strain wtn01, active compounds read low 1.01 | S. cerevisiae strains, strain wild type, active compounds read low 0.989

From PubChem BioAssay AID1159580 (chemical genetic matrix, 2015)
